# Results from PubChem BioAssay (NCATS).
# Inconclusive results are not listed. The source made the active and inactive calls. Unless noted, calls follow the shape of the dose curve; as a rule, active = well fitted curve in the direction sought with a large enough effect; inconclusive = small, poorly fitted or top-dose-only effect, or another doubt; inactive = no such curve, though single readings can be large; an effect the other way counts as inactive or inconclusive.
# Legend:
# [1] = target: Lysosomal acid glucosylceramidase (Homo sapiens) (UniProt P04062); experiment: Glucocerebrosidase-p2 (AID 348; in the data active = potency below about 10 µM; also: potency is read from the fitted curve at half-maximal effect); conditions: purified GBA, blue fluorogenic substrate, 40 min
# Lysosomal acid glucosylceramidase (Homo sapiens), sequence (P04062 whole entry, looked up): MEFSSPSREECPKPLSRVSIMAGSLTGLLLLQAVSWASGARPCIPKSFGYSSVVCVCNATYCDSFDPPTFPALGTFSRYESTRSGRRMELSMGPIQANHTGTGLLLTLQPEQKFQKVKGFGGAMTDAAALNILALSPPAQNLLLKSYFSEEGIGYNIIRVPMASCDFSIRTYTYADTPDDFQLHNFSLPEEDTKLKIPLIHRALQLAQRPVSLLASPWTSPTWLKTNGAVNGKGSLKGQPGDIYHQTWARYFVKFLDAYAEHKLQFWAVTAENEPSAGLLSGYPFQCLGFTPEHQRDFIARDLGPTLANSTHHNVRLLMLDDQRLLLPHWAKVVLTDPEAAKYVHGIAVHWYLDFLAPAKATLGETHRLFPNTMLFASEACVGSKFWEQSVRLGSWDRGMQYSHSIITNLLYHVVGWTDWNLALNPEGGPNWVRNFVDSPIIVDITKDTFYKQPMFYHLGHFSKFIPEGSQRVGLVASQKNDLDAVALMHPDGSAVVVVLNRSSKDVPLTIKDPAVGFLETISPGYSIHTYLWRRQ
# Procedure, shortened: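 Compounds titrated from 0.6 nM upwards against 0.2 nM enzyme in pH 5.9 citric acid/KH2PO4, taurocholate, tween-20; blue fluorogenic substrate 80 uM, 40 min room temperature, stopped and read Ex 365/Em 440 for AC50.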
# [2] = AP1 Signaling Pathway (AID 357; active = well fitted curve in either direction with a large enough effect, not every such curve was filed as active;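 also: ME-180 reporter cells stimulated with EGF at its EC50 level; % is scaled to controls: 0 for no effect and ±100 for the full control effect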); conditions: ME-180 AP-1-bla reporter, EGF-induced, beta-lactamase ratio, 5 h; at 7.69 µM (top of the series) unless noted
# Procedure, shortened: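 Cells are seeded overnight, exposed to compound titrations and an EC50 level of EGF for 5 hours at 37 °C, then loaded with CCF4 dye for 2.5 hours. Beta-lactamase activity under the AP-1 element is read as a blue/green ratio.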
# [3] = target: Cytochrome P450 1A2 (Homo sapiens) (UniProt P05177); experiment: p450-cyp1a2 (AID 410; calls by dose curve; also: potency is read from the fitted curve at half-maximal effect)
# Cytochrome P450 1A2 (Homo sapiens), sequence (P05177 whole entry, looked up): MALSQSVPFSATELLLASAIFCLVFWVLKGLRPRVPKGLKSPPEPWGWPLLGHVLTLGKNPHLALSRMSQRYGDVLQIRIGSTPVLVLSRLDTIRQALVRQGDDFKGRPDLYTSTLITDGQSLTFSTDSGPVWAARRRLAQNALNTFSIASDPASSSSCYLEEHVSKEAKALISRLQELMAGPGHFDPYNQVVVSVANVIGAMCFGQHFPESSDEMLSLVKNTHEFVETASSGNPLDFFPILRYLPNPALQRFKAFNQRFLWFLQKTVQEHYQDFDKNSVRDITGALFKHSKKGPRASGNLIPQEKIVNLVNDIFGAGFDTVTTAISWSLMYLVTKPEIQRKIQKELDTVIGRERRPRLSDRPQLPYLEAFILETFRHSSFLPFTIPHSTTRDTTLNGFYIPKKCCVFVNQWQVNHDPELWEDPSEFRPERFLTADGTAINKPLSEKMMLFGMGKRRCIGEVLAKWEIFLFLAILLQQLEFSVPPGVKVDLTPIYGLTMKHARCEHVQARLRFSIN
# Procedure, shortened: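 Human CYP1A2 (20nM) demethylated Luciferin-ME at its Km (100uM) in 100mM KPO4. After 10 min compound preincubation, NADPH regeneration ran the reaction 60 min at room temperature. Luciferin was read by luminescence, normalized to 57 uM furafylline.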
# [4] = Stat Signaling Pathway (AID 446; active = well fitted curve in either direction with a large enough effect, not every such curve was filed as active;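 also: ME-180 cervical cancer cells given 40 pM IL-6 alongside compound; SIE-controlled beta-lactamase reporter measured as 460/530 nm FRET emission ratio; % is scaled to controls: 0 for no effect and ±100 for the full control effect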); conditions: ME-180 SIE beta-lactamase reporter, IL-6 stimulated, 5 h; at 7.69 µM (top of the series) unless noted
# Procedure, shortened: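 ME-180 SIE-bla cells; overnight plating; cpd + IL-6 40 pM, 5 h, 37 C; LiveBLAzer 2.5 h RT; 460/530 nm emission ratio. Normalized to 300 pM IL-6 and 125 nM JAK inhibitor controls.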
# [5] = target: Glucocorticoid receptor (Homo sapiens) (UniProt P04150); experiment: GR-GFP Redistribution (AID 450;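 active = compounds whose dose series gives a full or clear partial fitted curve of increased nuclear translocation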; also: potency is read from the fitted curve at half-maximal effect); conditions: U2OS GR-GFP nuclear translocation, laser cytometry, 2 h
# Glucocorticoid receptor (Homo sapiens), sequence (P04150 whole entry, looked up, the tested form may be a part): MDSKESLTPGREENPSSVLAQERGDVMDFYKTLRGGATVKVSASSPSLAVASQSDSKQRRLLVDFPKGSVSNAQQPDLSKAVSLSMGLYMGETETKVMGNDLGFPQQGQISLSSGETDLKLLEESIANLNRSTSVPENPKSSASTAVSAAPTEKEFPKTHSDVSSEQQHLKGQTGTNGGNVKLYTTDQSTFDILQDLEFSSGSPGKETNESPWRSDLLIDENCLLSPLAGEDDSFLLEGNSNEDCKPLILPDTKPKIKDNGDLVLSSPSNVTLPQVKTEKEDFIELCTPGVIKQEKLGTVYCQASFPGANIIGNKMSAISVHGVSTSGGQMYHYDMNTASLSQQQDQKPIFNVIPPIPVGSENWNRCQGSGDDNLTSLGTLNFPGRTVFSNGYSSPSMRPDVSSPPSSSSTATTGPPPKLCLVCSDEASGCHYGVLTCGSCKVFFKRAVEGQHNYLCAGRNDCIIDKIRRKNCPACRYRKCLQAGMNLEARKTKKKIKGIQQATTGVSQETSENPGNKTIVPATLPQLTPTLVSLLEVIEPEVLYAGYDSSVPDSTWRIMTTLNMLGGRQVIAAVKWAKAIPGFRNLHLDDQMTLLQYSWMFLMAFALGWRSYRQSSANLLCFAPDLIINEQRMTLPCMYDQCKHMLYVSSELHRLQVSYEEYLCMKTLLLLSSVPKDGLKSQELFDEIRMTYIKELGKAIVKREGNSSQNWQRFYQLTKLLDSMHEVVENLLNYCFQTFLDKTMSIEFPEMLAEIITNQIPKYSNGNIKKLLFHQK
# [6] = target: Glucocorticoid receptor (Homo sapiens) (UniProt P04150); experiment: GR-EFC Redistribution (AID 451; calls by dose curve; also: potency is read from the fitted curve at half-maximal effect); conditions: CHO-K1 GR-EFC translocation, beta-gal luminescence, 2 h
# Procedure, shortened: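 CHO-K1 cells expressing nuclear EA and GR-ED fragments of b-gal; compounds titrated up to 46 uM final, 2 h at 37 C. GR nuclear translocation read as complemented b-gal luminescence after 1 h RT detection.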
# [7] = target: Mitogen-activated protein kinase 10 (Mus musculus) (UniProt Q61831); experiment: JNK3 AlphaScreen Assay (AID 530; active = well fitted curve in either direction with a large enough effect, not every such curve was filed as active;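 also: kinase came from lysate of stimulated human HepG2 cells; signal reports phosphorylation of biotinylated GST-cJun 1-79 at Ser73 with 10 µM ATP; % is scaled to controls: 0 for no effect and ±100 for the full control effect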)
# Procedure, shortened: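 qHTS format: compounds tested as titrations against IL-1beta/TNF-alpha-activated HepG2 lysate JNK3 with biotin-GST-cJun substrate and 10 uM ATP at room temperature. Loss of anti-phospho-cJun AlphaScreen signal indicates inhibition.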
# [8] = target: 3',5'-cyclic-AMP phosphodiesterase 4B (Homo sapiens) (UniProt Q07343); experiment: qHTS Assay for Inhibitors of PDE-IV (AID 607; active = well fitted activation curve with a large enough effect in the main read-out, with a control signal flat, not every such curve was filed as active; also: % of control where 0% means no effect)
# 3',5'-cyclic-AMP phosphodiesterase 4B (Homo sapiens), sequence (Q07343 whole entry, looked up): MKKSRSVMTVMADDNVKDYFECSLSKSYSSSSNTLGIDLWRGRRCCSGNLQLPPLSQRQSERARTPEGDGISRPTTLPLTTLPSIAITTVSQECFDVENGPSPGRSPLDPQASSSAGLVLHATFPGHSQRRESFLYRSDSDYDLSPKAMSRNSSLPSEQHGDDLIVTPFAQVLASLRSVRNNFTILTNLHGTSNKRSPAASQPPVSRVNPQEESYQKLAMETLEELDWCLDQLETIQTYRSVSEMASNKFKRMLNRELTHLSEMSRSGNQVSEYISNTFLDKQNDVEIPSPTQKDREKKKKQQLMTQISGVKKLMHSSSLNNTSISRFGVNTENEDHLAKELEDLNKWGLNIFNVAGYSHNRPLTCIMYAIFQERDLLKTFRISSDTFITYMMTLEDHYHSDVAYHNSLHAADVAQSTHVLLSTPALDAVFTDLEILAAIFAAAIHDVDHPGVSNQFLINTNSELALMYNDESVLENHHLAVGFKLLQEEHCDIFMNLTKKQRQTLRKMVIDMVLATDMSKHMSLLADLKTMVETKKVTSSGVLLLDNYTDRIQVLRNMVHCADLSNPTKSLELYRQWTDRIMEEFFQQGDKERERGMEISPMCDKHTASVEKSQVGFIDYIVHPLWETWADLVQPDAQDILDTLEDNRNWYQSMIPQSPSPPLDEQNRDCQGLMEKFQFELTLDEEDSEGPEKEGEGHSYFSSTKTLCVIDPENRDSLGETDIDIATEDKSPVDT
# Procedure, shortened: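 ACTOne HEK293 cells carry a modified cAMP-gated CNG channel and express endogenous PDE4; plated 1000 cells/well, compounds up to 22.9 uM final. Membrane-potential dye fluorescence (ex 535/em 590) was read; parental cells received 10 uM forskolin + 100 uM RO 20-1724.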
# [9] = target: Cytochrome P450 3A4 (Homo sapiens) (UniProt P08684); experiment: qHTS Assay for Inhibitors and Substrates of Cytochrome P450 3A4 (AID 884); also: nearly all actives have a fitted effect of over 50% in size; also: potency is read from the fitted curve at half-maximal effect
# Cytochrome P450 3A4 (Homo sapiens), sequence (P08684 whole entry, looked up): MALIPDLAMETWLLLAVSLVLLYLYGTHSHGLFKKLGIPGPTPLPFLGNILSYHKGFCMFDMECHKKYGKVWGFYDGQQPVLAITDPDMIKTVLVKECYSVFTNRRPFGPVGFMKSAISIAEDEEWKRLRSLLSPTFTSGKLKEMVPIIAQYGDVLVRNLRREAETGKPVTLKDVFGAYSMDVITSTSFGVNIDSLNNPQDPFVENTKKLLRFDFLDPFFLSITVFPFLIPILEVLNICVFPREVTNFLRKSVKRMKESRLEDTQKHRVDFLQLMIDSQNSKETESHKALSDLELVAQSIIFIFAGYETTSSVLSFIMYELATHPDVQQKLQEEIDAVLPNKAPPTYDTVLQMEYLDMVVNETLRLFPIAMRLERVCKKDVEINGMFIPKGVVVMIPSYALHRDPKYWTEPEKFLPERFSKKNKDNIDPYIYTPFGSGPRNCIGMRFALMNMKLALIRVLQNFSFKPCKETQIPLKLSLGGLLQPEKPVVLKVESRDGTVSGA
# Procedure, shortened: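 20 nM human CYP3A4 with 25 uM Luciferin-PPXE (at KM) in 200 mM KPO4, preincubated 10 min with compound; NADPH regeneration started a 60 min RT reaction. Luciferin detected by luminescence, normalized to 57 uM ketoconazole as full inhibition.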
# [10] = qHTS Assay for Lipid Storage Modulators (AID 1519; calls by dose curve); conditions: Drosophila S3 cells, BODIPY lipid droplet/cell ratio, laser cytometry, cells loaded with oleic acid; for activity change, negative = inhibition: at 57.5 µM (top of the series)
# Procedure, shortened: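 Cells seeded at 5,000 per well were treated with compounds over a concentration series and loaded with oleic acid (400 uM, as added). Lipid droplet fluorescence (488 nm excitation, 500-530 nm channel) was read by laser-scanning cytometry and normalized to 20 uM Triacsin C.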
# [11] = target: Dual specificity protein kinase CLK4 (Homo sapiens) (UniProt Q9HAZ1); experiment: qHTS Assay for Inhibitors of CDC-like Kinase 4 (Kinase-Glo Assay) (AID 1770); also: nearly all actives have a fitted effect of over 65% in size; also: potency is read from the fitted curve at half-maximal effect
# Dual specificity protein kinase CLK4 (Homo sapiens), sequence (Q9HAZ1 whole entry, looked up): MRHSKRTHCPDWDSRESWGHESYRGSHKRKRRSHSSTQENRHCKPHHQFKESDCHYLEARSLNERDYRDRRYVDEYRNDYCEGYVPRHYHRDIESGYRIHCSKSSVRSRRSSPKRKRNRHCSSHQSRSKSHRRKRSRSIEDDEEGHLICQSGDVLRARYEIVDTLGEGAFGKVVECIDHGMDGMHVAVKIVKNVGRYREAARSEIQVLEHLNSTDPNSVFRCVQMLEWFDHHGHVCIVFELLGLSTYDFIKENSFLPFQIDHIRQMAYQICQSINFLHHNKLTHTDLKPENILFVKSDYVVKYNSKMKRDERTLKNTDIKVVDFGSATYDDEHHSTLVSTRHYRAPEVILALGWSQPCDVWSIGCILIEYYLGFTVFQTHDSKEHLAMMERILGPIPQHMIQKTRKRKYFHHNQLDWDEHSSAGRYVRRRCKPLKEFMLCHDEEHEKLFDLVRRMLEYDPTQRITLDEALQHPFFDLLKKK
# Procedure, shortened: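 Clk4 25 nM, RS peptide 100 uM, ATP 1 uM, pH 7.5 Tris, 10 mM MgCl2, 2.5 mM DTT; 4.5 h RT; ATP depletion read by Kinase-Glo luminescence.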
# [12] = target: Dual specificity protein kinase CLK4 (Homo sapiens) (UniProt Q9HAZ1); experiment: qHTS Assay for Inhibitors of CDC-like Kinase 4 (ADP-FP Assay) (AID 1795);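 also: recombinant human CLK4 phosphorylating RS repeat peptide at 1 µM ATP; % is scaled to controls: 0 for no effect and ±100 for the full control effect; nearly all actives have a fitted effect of over 60% in size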
# Procedure, shortened: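 Kinase activity was followed as ADP output, converted from fluorescence polarization with a calibration curve. Reactions ran one hour at low ATP (1 uM) with RS peptide substrate.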
# [13] = target: Ubiquitin carboxyl-terminal hydrolase 1 (Homo sapiens) (UniProt O94782); experiment: Inhibitors of USP1/UAF1: Pilot qHTS (AID 504865);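 also: rhodamine fluorescence freed from ubiquitin-rhodamine substrate followed over time; top concentration of the series differs between compounds; % is scaled to controls: 0 for no effect and ±100 for the full control effect; nearly all actives have a fitted effect of over 35% in size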
# Ubiquitin carboxyl-terminal hydrolase 1 (Homo sapiens), sequence (O94782 whole entry, looked up): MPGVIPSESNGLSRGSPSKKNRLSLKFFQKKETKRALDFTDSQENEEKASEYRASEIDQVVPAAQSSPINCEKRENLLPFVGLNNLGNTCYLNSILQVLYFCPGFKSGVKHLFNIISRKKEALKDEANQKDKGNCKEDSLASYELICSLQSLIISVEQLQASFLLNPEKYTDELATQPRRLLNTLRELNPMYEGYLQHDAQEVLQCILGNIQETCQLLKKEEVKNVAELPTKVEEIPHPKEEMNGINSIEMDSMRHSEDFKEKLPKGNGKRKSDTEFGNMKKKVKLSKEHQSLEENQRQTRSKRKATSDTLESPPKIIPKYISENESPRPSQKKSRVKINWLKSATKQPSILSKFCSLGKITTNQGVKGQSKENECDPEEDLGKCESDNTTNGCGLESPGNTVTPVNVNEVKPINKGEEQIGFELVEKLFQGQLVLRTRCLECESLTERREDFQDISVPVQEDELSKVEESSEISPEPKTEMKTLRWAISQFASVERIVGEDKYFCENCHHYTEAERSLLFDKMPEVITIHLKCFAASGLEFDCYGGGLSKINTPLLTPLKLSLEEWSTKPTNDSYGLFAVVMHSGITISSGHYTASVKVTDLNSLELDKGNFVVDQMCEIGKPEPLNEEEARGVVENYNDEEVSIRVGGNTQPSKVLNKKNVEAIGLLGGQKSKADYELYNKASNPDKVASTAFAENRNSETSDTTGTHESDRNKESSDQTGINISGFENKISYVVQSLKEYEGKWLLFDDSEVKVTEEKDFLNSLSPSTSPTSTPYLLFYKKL
# Procedure, shortened: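 Enzyme-free wells gave the negative control, while test wells held 1nM USP1/UAF1 preincubated with compound for 15 min at room temperature. Ub-Rho at 150nM final started the reaction, and fluorescence at 480/540 nm was recorded kinetically.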
# [14] = Primary qHTS for small molecule stabilizers of the endoplasmic reticulum resident proteome: Secreted ER Calcium Modulated Protein (SERCaMP) assay (AID 1508630); also: % is scaled to controls: 0 for no effect and ±100 for the full control effect
# Procedure, shortened: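 GLuc-SERCaMP-expressing SH-SY5Y cells, pretreated 16 h with compound, are challenged with thapsigargin to empty ER calcium stores; after 4 h, coelenterazine is added directly to the medium and luminescence is imaged.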
# [15] = NFAT Signaling Pathway (AID 444; active = well fitted curve in either direction with a large enough effect, not every such curve was filed as active); conditions: Jurkat NFAT-bla M1, carbachol, beta-lactamase ratio, 5 h; at 7.69 µM (top of the series) unless noted
# Procedure, shortened: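 Jurkat cells with NFAT-driven β-lactamase reporter and co-expressed M1 receptor, stimulated with carbachol (final 1 uM, ~EC50), compound titration, 5 h at 37 °C. CCF4 loaded 1 h at RT; 460/530 nm ratio gave %activity and AC50.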
# [16] = target: Cytochrome P450 3A4 (Homo sapiens) (UniProt P08684); experiment: qHTS Assay for Activators of Cytochrome P450 3A4 (AID 885); also: nearly all actives have a fitted effect of over 65% in size
# Procedure, shortened: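 20nM CYP3A4 + 25uM Luciferin-PPXE (=KM), 200mM KPO4; cpd 10 min RT; NADPH regen, 60 min RT; stop w/ detection buffer, 20 min; luminescence. Normalized to 57 uM ketoconazole.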
# [17] = qHTS Assay for Identification of Small Molecule Agonists for Hypoxia Response Element Signaling Pathway (AID 914; active = well fitted activation curve with a large enough effect in the signal ratio, with a control signal flat, not every such curve was filed as active; the % refers to the signal ratio; also: potency is read from the fitted curve at half-maximal effect); conditions: ME-180 (cervical carcinoma) HRE-bla reporter, beta-lactamase ratio, CoCl2, 17 h; activation: stronger effect = higher value
# Procedure, shortened: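 qHTS titration; ME-180 HRE-bla cells; EC50 CoCl2 co-treatment, 17 h at 37 degrees Celsius; CCF4 dye, ex 405nm, em 460nm and 530nm; %Activity from ratio; AC50.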
# [18] = measured here: cell count channel max response
# [19] = measured here: lipid channel max response
Structure (SMILES),Potency [1],"activity change, negative = inhibition [2]",Potency [3],"activity, negative = inhibition [4]",Potency [5],Potency [6],outcome [7],Potency [8],Potency [9],"activity change, negative = inhibition [10]","max response [10, 18]","max response [10, 19]",Potency [11],Potency [12],Potency [13],Potency [14],"activity change, negative = inhibition [15]",Potency [16],Potency [17]
Cc1ccccc1-c1cc(NCCN2CCOCC2)ncn1,> 11.4 µM (inactive),-3.13% (inactive),31.6 µM (active),2.72% (inactive),> 46 µM (inactive),> 46 µM (inactive),inactive,inactive,inactive,-1.17% (inactive),-3.29%,-5.46%,inactive,inactive,inactive,inactive,,,
CN(C)c1ccc(-c2ccc3ncnc(N(C)C)c3c2)cc1,> 11.4 µM (inactive),-10.3% (inactive),0.158 µM (active),-0.741% (inactive),> 46 µM (inactive),> 46 µM (inactive),,inactive,6.31 µM (active),1.7% (inactive),9.5%,8.94%,3.55 µM (active),,inactive,inactive,-14.1% (inactive),inactive,
Cn1c(=O)c(-c2ccccc2)nc2cncnc21,> 11.4 µM (inactive),-7.79% (inactive),0.631 µM (active),-4.68% (inactive),> 9.22 µM (inactive),> 46 µM (inactive),inactive,inactive,,6.1% (inactive),8.5%,16.6%,inactive,inactive,inactive,inactive,-9.84% (inactive),inactive,
CCNc1ncc2nc(-c3cc(F)cc(F)c3)c(=O)n(C)c2n1,> 11.4 µM (inactive),,2 µM (active),,> 9.22 µM (inactive),> 46 µM (inactive),inactive,,,-1.81% (inactive),-4.13%,-3.55%,inactive,inactive,inactive,inactive,,,3.16 µM (active)
Cc1ccccc1-c1cncnc1NCc1cccs1,> 11.4 µM (inactive),1.41% (inactive),3.16 µM (active),3.53% (inactive),> 46 µM (inactive),> 46 µM (inactive),inactive,,0.501 µM (active),5.75% (inactive),11.6%,15.6%,inactive,inactive,inactive,inactive,2.62% (inactive),inactive,
Cc1cnc(CNc2ncncc2-c2cccc(C#N)c2)cn1,> 11.4 µM (inactive),,12.6 µM (active),9.2% (inactive),> 46 µM (inactive),> 46 µM (inactive),inactive,inactive,2 µM (active),8.03% (inactive),20.9%,25.3%,28.2 µM (active),,inactive,inactive,1.24% (inactive),inactive,
COCCNc1cc(-c2ccccc2C)ncn1,> 11.4 µM (inactive),5.04% (inactive),15.8 µM (active),13.1% (inactive),> 46 µM (inactive),> 46 µM (inactive),inactive,inactive,,6.88% (inactive),3.79%,8.94%,12.6 µM (active),,,inactive,5.56% (inactive),,
O=c1c(-c2ccc(Cl)cc2)nc2cnc(N3CCOCC3)nc2n1C[C@H]1CCCO1,> 11.4 µM (inactive),-9.09% (inactive),2 µM (active),-0.789% (inactive),> 9.22 µM (inactive),> 46 µM (inactive),inactive,inactive,,-4.84% (inactive),4.1%,-3.15%,inactive,inactive,inactive,inactive,-5.22% (inactive),,
COc1ccc(-n2c(=O)cnc3cnc(OC)nc32)cc1,> 11.4 µM (inactive),-6% (inactive),,-11.2% (inactive),> 9.22 µM (inactive),,inactive,inactive,,4.86% (inactive),24.2%,29.5%,15.8 µM (active),,,inactive,-7.79% (inactive),,
Cc1nc2cnc(Nc3ccccc3)nc2n(CCC#N)c1=O,> 11.4 µM (inactive),-11.3% (inactive),0.631 µM (active),-19.6% (inactive),> 9.22 µM (inactive),> 46 µM (inactive),inactive,inactive,,-7.58% (inactive),-11.1%,-20.1%,inactive,,inactive,inactive,-3.1% (inactive),,
Cc1ccccc1-c1nccc(NCCN2CCOCC2)n1,> 11.4 µM (inactive),20.7% (inactive),,-1.96% (inactive),> 46 µM (inactive),> 46 µM (inactive),inactive,inactive,,3.61% (inactive),17.5%,21.4%,inactive,,inactive,inactive,-13.9% (inactive),inactive,
